High-throughput results as filed in PubChem.
ALOX12 inh – inhibitors of human 12S-lipoxygenase ALOX12; P18054; purified 12hLO, xylenol orange hydroperoxide absorbance; Potency, µM (titrated, usually from 108 µM), inactives show at the top dose activity change, negative = inhibition, actives largely listed as inhibitors; 580,000 compounds, 1.1% hits; AID 1671190; further: potency means the concentration at half of the fitted maximal effect
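Purified human 12hLO at 150 nM in 25 mM Hepes, 0.01% Triton X-100, pH 7.0, preincubated 15 min at room temperature with compound. Reaction started with 40 uM arachidonic acid, 30 min at room temperature. Hydroperoxide measured by Fe-xylenol orange, 573/405 nm absorbance ratio.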
IL1B secr inh – blocks inflammasome-driven IL-1 beta release. activity change, % at 57.5 µM. AID 743279. THP-1 LPS/ATP IL-1B secretion, AlphaLISA, 16 h; stronger effect = lower value. 360,000 compounds, 4.7% hits; in the data active means activity change below about -50%; inconclusive means mostly about -30% to -49%
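THP-1 cells pretreated 1 hr with compounds (up to 57.5 uM final), then stimulated with LPS (250 ng/mL final) plus ATP (1.25 mM final); secreted IL-1B measured by AlphaLISA after 16 hr, decreased signal indicating inhibition.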
HT1080 IDH1KD tx – HT-1080 IDH1 knockdown cell toxicity (counter line); HT-1080 IDH1 knockdown viability, ATP luminescence, 48 h; Potency, µM (top dose mostly 46.1 µM), inactives show top-dose activity, negative = toxicity, actives largely listed as cytotoxic; 360,000 compounds, 2% hits;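 further: potency means the concentration at half of the fitted maximal effect; 0% = DMSO wells and -100% = cell-free medium wells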
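Using the IDH1-knockdown HT-1080 line run in the same batch and compound series as the NT line, viability after 48 h at 37 °C was determined by CellTiter-Glo luminescence and expressed as % activity.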
DT40 TDP1 CPT – growth inhibition of DT40 Tdp1-/-;hTDP1 cells with camptothecin (screen for TDP1 inhibitors) | Potency, µM (titrated, usually from 46.2 µM), inactives show at the highest dose activity change, negative = growth inhibition, usual class: inhibitors | AID 686979 | 420,000 compounds, 12% hits | chicken DT40 Tdp1-/-;hTDP1 cells + 20 nM CPT, ATP luminescence, 48 h; further: potency means the concentration at half of the fitted maximal effect; nearly all actives have a fitted effect of over 55% in size
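Cell growth measured by CellTiter-Glo luminescence after a minimum 48 h, 37 C compound exposure with 20 nM CPT in Tdp1-knockout DT40 cells stably expressing hTDP1, seeded 400/well; qHTS titration format.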
TDP1 cell noCPT – qHTS for Inhibitors of human tyrosyl-DNA phosphodiesterase 1 (TDP1): qHTS in cells in absence of CPT; DT40 Tdp1-/- hTDP1 cells, no CPT, ATP luminescence, 48 h; Potency, µM (series often up to 46.2 µM), for the others: at the top dose activity change, negative = growth inhibition, actives largely listed as inhibitors; 420,000 compounds, 15% hits; AID 686978, 2013; further: potency means the concentration at half of the fitted maximal effect; nearly all actives have a fitted effect of over 55% in size
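Seeded 400 DT40-hTDP1 cells/well (vehicle DMSO, no 20 nM CPT); pinned compounds; ≥48 hr at 37 °C; CellTiter-Glo luminescence as viability measure.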
HT1080NT lethal – kills 2HG-producing HT-1080-NT fibrosarcoma cells; HT-1080-NT fibrosarcoma viability, CellTiter-Glo ATP luminescence, 48 h; Potency, µM (series often up to 46.1 µM), inactives show top-dose activity, negative = less viability, actives largely listed as cytotoxic; AID 686970; 360,000 compounds, 1.6% hits;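 further: NT is the 2HG producing partner of a matched IDH1 knockdown line; potency means the concentration at half of the fitted maximal effect; 0% = DMSO-treated cells and -100% = media-only wells without cells; nearly all actives have a fitted effect of over 55% in size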
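Fibrosarcoma NT cells, 750 per well in 5% FBS RPMI, were exposed to compound for 48 hours. Viability: CellTiter-Glo luminescence.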
The depositor's hits bear a star. Many of the other results were omitted from the sample, so hits are more common in it than they were. Unless noted, the call rests on the fitted dose curve; in most records, active means well fitted curve in the direction sought with a large enough effect; inconclusive means small, poorly fitted or top-dose-only effect, or another doubt; inactive means no such curve, though single readings can be large; an effect the other way counts as inactive or inconclusive. Unless noted, on the % scale 0 is the no-effect control and ±100 the full control effect.

`CCC(C)[C@H](N)c1nnc(SCC(=O)c2ccc(Cl)cc2)o1` (stereo not given in full) gave ALOX12 inh inconclusive, IL1B secr inh -5, HT1080 IDH1KD tx -5%, DT40 TDP1 CPT 4µM*, TDP1 cell noCPT 7.1µM* and HT1080NT lethal 1%.
CCOc1cc(/C=N/NC(=O)c2cccc([N+](=O)[O-])c2)ccc1OS(=O)(=O)c1ccccc1 was read as ALOX12 inh -14%, IL1B secr inh -11, HT1080 IDH1KD tx inconclusive, DT40 TDP1 CPT inconclusive, TDP1 cell noCPT 18µM* and HT1080NT lethal inconclusive.
COC(=O)c1cc2c(cc1NC(=O)c1c(C)nn(-c3ccc(C)cc3)c1-n1cccc1)OCO2 was read as ALOX12 inh -9%, DT40 TDP1 CPT -5% and TDP1 cell noCPT inconclusive.
For CC(C)CCNC(=O)CSc1c2c(nc3ccc(Cl)cc13)CCCC2 the results were ALOX12 inh -10%, DT40 TDP1 CPT inconclusive and TDP1 cell noCPT inconclusive.
CCN(CC)CCCNc1nc2cc(OC)c(OC)cc2c2nc(-c3ccccc3)nn12 was read as IL1B secr inh -88*, HT1080 IDH1KD tx inconclusive, DT40 TDP1 CPT 21µM*, TDP1 cell noCPT 5.2µM* and HT1080NT lethal 18µM*.
C[C@H](CO)N1C[C@H](C)[C@@H](CN(C)C(=O)Nc2ccc(C(C)(C)C)cc2)OCc2cn(nn2)CCCC1=O was read as ALOX12 inh -3%.
For Cc1ccccc1-c1ccc2c(c1)[C@@H]1C[C@H]3[C@@H](CN1CC2)[C@H](C)OC(C1CCCCC1)N3C (stereo not given in full) the results were ALOX12 inh -3%.
For Cc1ccc(Cc2c[nH]c(=S)s2)cc1 the results were ALOX12 inh 35µM*, IL1B secr inh 1, HT1080 IDH1KD tx -1%, DT40 TDP1 CPT 7%, TDP1 cell noCPT inconclusive and HT1080NT lethal -17%.
`CCC[C@H](N)C(=O)N1CCC(c2cc(N3CCOCC3)nc(C)n2)CC1` gave ALOX12 inh 5%.
Screening COc1cccc(OCCNC(=O)c2ccccc2Sc2ccccc2C#N)c1 returned ALOX12 inh -23%, IL1B secr inh 0, HT1080 IDH1KD tx 4%, DT40 TDP1 CPT inconclusive, TDP1 cell noCPT 16µM* and HT1080NT lethal 6%.
COCCN1CCCCCC(O)c2cc(C(=O)NCc3ccc(C)o3)ccc21 (stereo not given) was read as ALOX12 inh 45%.
`COc1ccccc1NC(=O)c1c(Nc2ccccc2F)sc(C(=O)Nc2cccc(Cl)c2)c1N` gave ALOX12 inh 0%, IL1B secr inh inconclusive, HT1080 IDH1KD tx inconclusive, DT40 TDP1 CPT inconclusive, TDP1 cell noCPT 26µM* and HT1080NT lethal 15µM*.
For CCOC(=O)c1c(C)nn(-c2ccc(NC(=O)c3cccs3)cc2)c1C the results were ALOX12 inh -1%, IL1B secr inh -96*, HT1080 IDH1KD tx inconclusive, DT40 TDP1 CPT 23µM*, TDP1 cell noCPT 16µM* and HT1080NT lethal inconclusive.
`COc1ccc(CNC(=S)NCc2ccc(F)cc2)cc1OC` gave ALOX12 inh -26%, IL1B secr inh 30, HT1080 IDH1KD tx -12%, DT40 TDP1 CPT -17%, TDP1 cell noCPT -23% and HT1080NT lethal -24%.
For CCCCc1nn(CC(=O)N2CCCC(O)C2)c(=O)n1CCc1ccccc1 (stereo not given) the results were ALOX12 inh 23%.
